In test [1] the target is Lysosomal acid glucosylceramidase (Homo sapiens) (UniProt P04062). In words: Glucocerebrosidase-p2 (AID 348; in the data active = potency below about 10 µM; also: potency is read from the fitted curve at half-maximal effect). Particulars: purified GBA, blue fluorogenic substrate, 40 min. Summed up:
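Compounds titrated from 0.6 nM upwards against 0.2 nM enzyme in pH 5.9 citric acid/KH2PO4, taurocholate, tween-20; blue fluorogenic substrate 80 uM, 40 min room temperature, stopped and read Ex 365/Em 440 for AC50.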

The nature of test [2]: AP1 Signaling Pathway (AID 357).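 Also: ME-180 reporter cells stimulated with EGF at its EC50 level; % is scaled to controls: 0 for no effect and ±100 for the full control effect.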 The following applies: ME-180 AP-1-bla reporter, EGF-induced, beta-lactamase ratio, 5 h; at 7.69 µM (top of the series) unless noted. Summed up:
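Modulation of EGF-driven AP-1 transcription was assessed with a beta-lactamase reporter in ME-180 cells. Compound and EC50 EGF were co-incubated 5 hours at 37 °C before 2.5-hour CCF4 loading at room temperature and dual-emission reading.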

Test [3] addresses Cytochrome P450 1A2 (Homo sapiens) (UniProt P05177). The test can be described thus: p450-cyp1a2 (AID 410; calls by dose curve; also: potency is read from the fitted curve at half-maximal effect). Particulars: recombinant CYP1A2, luciferin-ME demethylation, luminescence; series mostly up to 11.4 µM. Summed up: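 Luminescent readout of luciferin formed from Luciferin-ME by human CYP1A2; data normalized against complete inhibition by 57 uM furafylline. Enzyme 20nM, substrate 100uM at Km, 100mM KPO4 buffer, 60 min reaction at room temperature.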

The nature of test [4]: NFAT Signaling Pathway (AID 444).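 Also: carbachol stimulus at about its EC50 of 1 µM final; % is scaled to controls: 0 for no effect and ±100 for the full control effect.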 The following applies: Jurkat NFAT-bla M1, carbachol, beta-lactamase ratio, 5 h; at 7.69 µM (top of the series) unless noted. Summed up:
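Jurkat cells carrying an NFAT-driven β-lactamase reporter and co-transfected muscarinic M1 receptor were treated with compound plus carbachol (1 uM final, an EC50 level) for 5 h at 37 °C. CCF4 loading followed for 1 h at RT; 460/530 nm ratio gave %activity.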

Test [5] is described as follows: Stat Signaling Pathway (AID 446).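 Also: ME-180 cervical cancer cells given 40 pM IL-6 alongside compound; SIE-controlled beta-lactamase reporter measured as 460/530 nm FRET emission ratio; % is scaled to controls: 0 for no effect and ±100 for the full control effect.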 Particulars: ME-180 SIE beta-lactamase reporter, IL-6 stimulated, 5 h; at 7.69 µM (top of the series) unless noted. Summed up:
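ME-180 cells carrying a SIE-driven beta-lactamase reporter are stimulated with 40 pM IL-6 for 5 h at 37C in the presence of compound. The 460/530 nm FRET substrate ratio is read after 2.5 h at RT. Data are normalised to 300 pM IL-6 and to 125 nM JAK inhibitor controls.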

Test [6] concerns the target Glucocorticoid receptor (Homo sapiens) (UniProt P04150). The test can be described thus: GR-GFP Redistribution (AID 450;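 active = compounds whose dose series gives a full or clear partial fitted curve of increased nuclear translocation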; also: potency is read from the fitted curve at half-maximal effect). The following applies: U2OS GR-GFP nuclear translocation, laser cytometry, 2 h.
The target is the same in test [7]. In words: GR-EFC Redistribution (AID 451; calls by dose curve; also: potency is read from the fitted curve at half-maximal effect). The following applies: CHO-K1 GR-EFC translocation, beta-gal luminescence, 2 h. Summed up:
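CHO-K1 cells stably expressing nuclear-localized β-gal enzyme acceptor and GR fused C-terminally to the enzyme donor fragment; ligand-driven nuclear translocation restores β-gal by complementation. Compounds titrated up to 46 uM final, 2 h at 37 °C; luminescence read.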

Test [8] concerns the target Mitogen-activated protein kinase 10 (Mus musculus) (UniProt Q61831). In words: JNK3 AlphaScreen Assay (AID 530).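 Also: kinase came from lysate of stimulated human HepG2 cells; signal reports phosphorylation of biotinylated GST-cJun 1-79 at Ser73 with 10 µM ATP; % is scaled to controls: 0 for no effect and ±100 for the full control effect.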 Particulars: JNK3 lysate, c-Jun phosphorylation; series mostly up to 11.4 µM. Summed up: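 Inhibitors reduce antibody binding to phosphorylated biotin-cJun, lowering AlphaScreen luminescence. Lysates from HepG2 cells pre-activated by IL-1beta plus TNF-alpha supplied JNK3; compounds were titrated.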

The target of test [9] is Cytochrome P450 2D6 (Homo sapiens) (UniProt P10635). In words: qHTS Assay for Inhibitors and Substrates of Cytochrome P450 2D6 (AID 891; active = well fitted curve in the direction sought with a large enough effect; an effect the other way counts as inactive or inconclusive; also: potency is read from the fitted curve at half-maximal effect; nearly all actives have a fitted effect of over 60% in size). Particulars: recombinant CYP2D6, luciferin-ME EGE luminescence; series mostly up to 11.4 µM. Summed up:
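Human CYP2D6 (5 nM) with 30 uM Luciferin-ME EGE (at Km) in 100 mM KPO4, compound preincubated 10 min, then NADPH regeneration system for 60 min at room temperature. Luciferin read by luminescence; normalized to 1.43 uM quinidine.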
For orientation: qHTS replaces the single test concentration by a dilution series.

A short description of test [10]: qHTS Assay for Identification of Small Molecule Agonists for Hypoxia Response Element Signaling Pathway (AID 914; active = well fitted activation curve with a large enough effect in the signal ratio, with a control signal flat, not every such curve was filed as active; the % refers to the signal ratio; also: % of control where 0% means no effect). The following applies: ME-180 (cervical carcinoma) HRE-bla reporter, beta-lactamase ratio, CoCl2, 17 h; activation: active compounds read high. Summed up: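 Compounds in a titration series were added to ME-180 reporter cells alongside an EC50 level of CoCl2. After 17 hours, beta-lactamase activity was read as the 460nm/530nm emission ratio of CCF4, giving AC50 values.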

For test [11], the target named is Cytochrome P450 3A4 (Homo sapiens) (UniProt P08684). In words: qHTS Assay for Activators of Cytochrome P450 3A4 (AID 885; active = well fitted curve in the direction sought with a large enough effect; an effect the other way counts as inactive or inconclusive; also: nearly all actives have a fitted effect of over 65% in size). Particulars: recombinant CYP3A4, Luciferin-PPXE luminescence, 60 min; series mostly up to 11.4 µM. Summed up:
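Human CYP3A4 (20 nM) with Luciferin-PPXE at 25 uM (its KM) in 200 mM KPO4; 10 min compound preincubation, then NADPH regeneration and 60 min reaction at RT. Luciferin read by luminescence; normalized to 57 uM ketoconazole full inhibition.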

Test [12] addresses 3',5'-cyclic-AMP phosphodiesterase 4B (Homo sapiens) (UniProt Q07343). The test can be described thus: qHTS Assay for Inhibitors of PDE-IV (AID 607; active = well fitted activation curve with a large enough effect in the main read-out, with a control signal flat, not every such curve was filed as active; also: % of control where 0% means no effect). Particulars: HEK293 ACTOne CNG channel cells, membrane potential fluorescence; series mostly up to 22.9 µM. Summed up: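 HEK293 ACTOne cells with CNG channel (1000/well), endogenous PDE4; membrane potential dye, compounds up to 22.9 uM final. Fluorescence Ex 535/Em 590; RO 20-1724 (100 uM final) as reference.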

The target in test [13] is Cytochrome P450 2C9 (Homo sapiens) (UniProt P11712). In words: qHTS Assay for Inhibitors and Substrates of Cytochrome P450 2C9 (AID 883; active = well fitted curve in the direction sought with a large enough effect; an effect the other way counts as inactive or inconclusive; also: nearly all actives have a fitted effect of over 60% in size; also: potency is read from the fitted curve at half-maximal effect). The following applies: recombinant CYP2C9, luciferin-H luminescence, 60 min; series mostly up to 11.4 µM. Summed up:
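A luminogenic readout tracked human CYP2C9 (10nM) converting deoxyluciferin (100uM, at KM) in 25mM KPO4 during 60 min at 37C with regenerated NADPH. Values normalized to 57uM sulphaphenazole as complete inhibition.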

Test [14] deals with Cytochrome P450 2C19 (Homo sapiens) (UniProt P33261). The test can be described thus: qHTS Assay for Inhibitors and Substrates of Cytochrome P450 2C19 (AID 899; active = well fitted curve in the direction sought with a large enough effect; an effect the other way counts as inactive or inconclusive; also: potency is read from the fitted curve at half-maximal effect; nearly all actives have a fitted effect of over 60% in size). The following applies: recombinant CYP2C19, luciferin-H EGE luminescence; series mostly up to 11.4 µM. Summed up: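 NADPH-dependent conversion of Luciferin-H EGE (10uM, at KM) by 5nM enzyme in 50mM KPO4, 60 min at 37C following 10 min compound preincubation. Stopped with luciferin detection buffer; luminescence read after 20 min.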

Values without a mark were called inactive. Inconclusive results are not listed. Active and inactive are the calls of the source. Unless noted, calls follow the shape of the dose curve; as a rule, active = well fitted curve in either direction with a large enough effect (not every such curve was filed as active); inconclusive = small, poorly fitted or top-dose-only effect, or another doubt; inactive = flat fitted curve, though single readings scatter. Where only a bound is given, the exact number is not on record here.

Sequence of Glucocorticoid receptor (Homo sapiens) (P04150 whole entry, looked up): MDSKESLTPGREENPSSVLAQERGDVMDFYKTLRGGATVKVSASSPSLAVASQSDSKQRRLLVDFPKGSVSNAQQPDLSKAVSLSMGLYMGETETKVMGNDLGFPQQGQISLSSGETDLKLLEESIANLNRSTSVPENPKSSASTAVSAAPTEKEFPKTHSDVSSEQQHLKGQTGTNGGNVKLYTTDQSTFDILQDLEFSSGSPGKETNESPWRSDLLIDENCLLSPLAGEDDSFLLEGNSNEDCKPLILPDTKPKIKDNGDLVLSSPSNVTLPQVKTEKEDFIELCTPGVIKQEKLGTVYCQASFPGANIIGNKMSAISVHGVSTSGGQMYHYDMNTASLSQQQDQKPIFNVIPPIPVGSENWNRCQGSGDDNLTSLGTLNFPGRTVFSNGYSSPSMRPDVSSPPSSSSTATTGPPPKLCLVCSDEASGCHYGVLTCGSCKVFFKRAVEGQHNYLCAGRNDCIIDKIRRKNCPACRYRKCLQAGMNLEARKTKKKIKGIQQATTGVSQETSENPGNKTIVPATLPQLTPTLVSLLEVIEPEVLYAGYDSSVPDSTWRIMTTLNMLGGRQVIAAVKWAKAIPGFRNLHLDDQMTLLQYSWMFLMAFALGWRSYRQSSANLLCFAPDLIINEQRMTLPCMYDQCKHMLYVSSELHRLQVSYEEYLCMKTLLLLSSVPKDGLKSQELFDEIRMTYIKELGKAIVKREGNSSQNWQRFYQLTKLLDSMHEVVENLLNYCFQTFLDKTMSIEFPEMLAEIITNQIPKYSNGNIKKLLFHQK
Sequence of Lysosomal acid glucosylceramidase (Homo sapiens) (P04062 whole entry, looked up): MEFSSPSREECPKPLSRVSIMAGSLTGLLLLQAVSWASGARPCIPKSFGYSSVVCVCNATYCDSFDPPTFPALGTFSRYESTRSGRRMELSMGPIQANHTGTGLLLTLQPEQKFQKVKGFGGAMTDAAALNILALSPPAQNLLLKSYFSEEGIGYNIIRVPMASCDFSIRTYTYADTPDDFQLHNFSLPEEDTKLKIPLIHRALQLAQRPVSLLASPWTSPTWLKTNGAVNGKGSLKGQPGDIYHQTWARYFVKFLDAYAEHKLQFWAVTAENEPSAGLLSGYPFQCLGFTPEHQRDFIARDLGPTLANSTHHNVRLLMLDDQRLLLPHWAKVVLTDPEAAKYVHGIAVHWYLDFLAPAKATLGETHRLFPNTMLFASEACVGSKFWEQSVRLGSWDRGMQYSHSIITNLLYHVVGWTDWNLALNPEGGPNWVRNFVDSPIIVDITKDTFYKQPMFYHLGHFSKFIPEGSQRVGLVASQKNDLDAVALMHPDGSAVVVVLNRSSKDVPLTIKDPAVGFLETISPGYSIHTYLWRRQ
Sequence of 3',5'-cyclic-AMP phosphodiesterase 4B (Homo sapiens) (Q07343 whole entry, looked up): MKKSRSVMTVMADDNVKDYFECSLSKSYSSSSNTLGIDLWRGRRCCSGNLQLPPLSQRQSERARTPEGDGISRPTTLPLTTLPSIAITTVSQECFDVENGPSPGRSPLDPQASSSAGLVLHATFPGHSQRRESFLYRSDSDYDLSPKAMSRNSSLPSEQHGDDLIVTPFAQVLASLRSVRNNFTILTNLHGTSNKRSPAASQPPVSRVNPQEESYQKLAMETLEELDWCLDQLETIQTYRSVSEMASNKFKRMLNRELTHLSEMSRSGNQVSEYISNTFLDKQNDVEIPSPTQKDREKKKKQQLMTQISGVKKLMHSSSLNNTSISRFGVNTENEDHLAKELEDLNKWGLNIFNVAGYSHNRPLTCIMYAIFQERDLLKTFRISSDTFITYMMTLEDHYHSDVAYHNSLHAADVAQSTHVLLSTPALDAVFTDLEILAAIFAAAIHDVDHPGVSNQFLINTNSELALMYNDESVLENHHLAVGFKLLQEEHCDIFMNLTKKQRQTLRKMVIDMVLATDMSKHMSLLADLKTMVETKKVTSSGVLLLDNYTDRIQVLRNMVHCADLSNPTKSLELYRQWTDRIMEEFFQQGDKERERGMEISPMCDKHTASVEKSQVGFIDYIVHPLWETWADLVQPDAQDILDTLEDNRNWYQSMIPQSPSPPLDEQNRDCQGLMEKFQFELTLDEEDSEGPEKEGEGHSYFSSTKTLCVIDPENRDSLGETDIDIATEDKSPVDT
Sequence of Cytochrome P450 1A2 (Homo sapiens) (P05177 whole entry, looked up): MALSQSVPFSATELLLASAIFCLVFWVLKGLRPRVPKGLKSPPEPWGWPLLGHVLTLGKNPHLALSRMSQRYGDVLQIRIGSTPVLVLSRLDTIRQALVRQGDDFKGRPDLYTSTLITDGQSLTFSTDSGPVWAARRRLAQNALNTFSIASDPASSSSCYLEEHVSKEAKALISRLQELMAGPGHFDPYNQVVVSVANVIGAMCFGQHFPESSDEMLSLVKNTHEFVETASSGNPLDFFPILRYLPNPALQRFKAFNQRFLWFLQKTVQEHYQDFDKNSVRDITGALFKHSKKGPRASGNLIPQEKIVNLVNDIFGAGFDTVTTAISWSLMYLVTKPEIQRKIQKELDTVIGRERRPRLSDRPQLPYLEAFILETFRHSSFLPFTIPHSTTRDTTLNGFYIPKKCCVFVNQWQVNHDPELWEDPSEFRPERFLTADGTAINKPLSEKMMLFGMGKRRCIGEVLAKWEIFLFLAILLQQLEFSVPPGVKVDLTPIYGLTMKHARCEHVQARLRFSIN
Sequence of Cytochrome P450 3A4 (Homo sapiens) (P08684 whole entry, looked up): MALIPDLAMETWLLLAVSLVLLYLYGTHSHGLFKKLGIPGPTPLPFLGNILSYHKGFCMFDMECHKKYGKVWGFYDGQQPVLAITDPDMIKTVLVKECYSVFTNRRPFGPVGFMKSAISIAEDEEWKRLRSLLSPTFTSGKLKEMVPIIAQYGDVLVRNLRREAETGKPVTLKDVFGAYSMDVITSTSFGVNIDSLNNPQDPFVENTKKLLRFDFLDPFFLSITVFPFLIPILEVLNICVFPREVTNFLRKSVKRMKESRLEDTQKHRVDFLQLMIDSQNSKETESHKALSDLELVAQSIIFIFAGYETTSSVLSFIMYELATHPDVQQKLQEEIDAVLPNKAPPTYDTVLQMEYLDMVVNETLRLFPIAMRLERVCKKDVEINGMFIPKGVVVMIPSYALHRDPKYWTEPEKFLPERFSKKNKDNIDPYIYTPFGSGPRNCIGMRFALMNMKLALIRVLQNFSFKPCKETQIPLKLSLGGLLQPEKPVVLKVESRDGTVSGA
Sequence of Cytochrome P450 2C9 (Homo sapiens) (P11712 whole entry, looked up): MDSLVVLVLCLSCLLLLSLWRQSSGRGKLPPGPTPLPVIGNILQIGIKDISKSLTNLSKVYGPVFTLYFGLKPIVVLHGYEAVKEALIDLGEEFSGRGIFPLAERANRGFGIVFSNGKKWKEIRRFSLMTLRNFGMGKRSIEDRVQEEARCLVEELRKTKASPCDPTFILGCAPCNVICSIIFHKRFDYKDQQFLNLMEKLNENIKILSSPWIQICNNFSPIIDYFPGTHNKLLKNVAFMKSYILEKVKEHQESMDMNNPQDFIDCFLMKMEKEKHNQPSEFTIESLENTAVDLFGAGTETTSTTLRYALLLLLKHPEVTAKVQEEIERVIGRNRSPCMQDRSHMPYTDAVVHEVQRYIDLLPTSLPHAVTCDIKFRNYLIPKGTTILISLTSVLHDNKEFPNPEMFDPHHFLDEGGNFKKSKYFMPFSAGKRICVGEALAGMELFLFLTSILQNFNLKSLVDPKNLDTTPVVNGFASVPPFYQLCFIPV
Sequence of Cytochrome P450 2C19 (Homo sapiens) (P33261 whole entry, looked up): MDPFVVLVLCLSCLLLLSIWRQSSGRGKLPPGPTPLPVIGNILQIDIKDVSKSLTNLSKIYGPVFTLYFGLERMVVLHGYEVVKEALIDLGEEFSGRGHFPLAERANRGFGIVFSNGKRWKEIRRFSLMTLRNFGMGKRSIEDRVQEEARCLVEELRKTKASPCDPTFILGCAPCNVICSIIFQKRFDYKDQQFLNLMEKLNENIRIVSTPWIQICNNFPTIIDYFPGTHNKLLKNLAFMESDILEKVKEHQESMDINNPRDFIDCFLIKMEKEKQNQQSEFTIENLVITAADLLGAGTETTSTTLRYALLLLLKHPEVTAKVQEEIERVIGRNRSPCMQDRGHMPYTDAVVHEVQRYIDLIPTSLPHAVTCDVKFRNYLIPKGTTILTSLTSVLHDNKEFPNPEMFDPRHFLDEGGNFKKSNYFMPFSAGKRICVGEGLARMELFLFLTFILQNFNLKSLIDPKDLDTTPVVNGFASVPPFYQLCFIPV
Sequence of Cytochrome P450 2D6 (Homo sapiens) (P10635 whole entry, looked up): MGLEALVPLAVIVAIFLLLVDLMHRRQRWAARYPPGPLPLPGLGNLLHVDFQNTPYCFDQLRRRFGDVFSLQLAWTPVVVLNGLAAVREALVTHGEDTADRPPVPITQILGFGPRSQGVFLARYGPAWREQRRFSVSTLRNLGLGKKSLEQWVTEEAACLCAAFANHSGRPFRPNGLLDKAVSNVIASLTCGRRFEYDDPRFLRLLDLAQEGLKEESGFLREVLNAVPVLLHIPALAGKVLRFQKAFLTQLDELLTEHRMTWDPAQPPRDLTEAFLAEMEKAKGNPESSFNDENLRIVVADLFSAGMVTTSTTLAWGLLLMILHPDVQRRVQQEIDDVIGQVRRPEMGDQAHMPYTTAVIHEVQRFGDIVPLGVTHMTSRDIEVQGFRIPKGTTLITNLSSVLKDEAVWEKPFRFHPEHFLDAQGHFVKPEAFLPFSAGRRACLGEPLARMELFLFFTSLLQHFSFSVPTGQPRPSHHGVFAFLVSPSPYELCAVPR

For the compound `O=C(O)NCc1ccccc1` (tested in a mixture with another compound), the Potency in test [1] was above 11.4 µM; in [3], 3.16 µM (active); in test [6], above 46 µM; in [7], above 9.22 µM; in [9], 3.98 µM (active). The figures for the activity change, negative = inhibition in test [2] and in test [4] were 4.23% and -18.9%, respectively. Also, in [5], the activity, negative = inhibition is 1.18%. Besides, the Potency result in test [8] is “inactive”. Besides, the activation in test [10] is 1.79%.
As to `COc1ccc(-n2c(=O)c(C)nc3cnc(Nc4cccc(OC)c4)nc32)cc1`, the Potency was above 11.4 µM in [1], 15.8 µM (active) in test [3], above 9.22 µM in test [6] and above 46 µM in test [7]. For the same compound, the activity change, negative = inhibition was -25.7% in [2] and 10.5% in test [4]. The activity, negative = inhibition in test [5] was -24.1%. In addition, the Potency result in [8] and in test [11] was “inactive” each time.
In the case of `O=C(O)c1cccc(CN2CCCCC2)c1`, the Potency in test [1] is above 11.4 µM; in test [6], above 46 µM; in test [7] it was above 9.22 µM. The results for the activity change, negative = inhibition in test [2] and in test [4] were 9.32% and -15.5%, respectively. Moreover, the Potency entry in test [3], in test [12] and in test [13] was “inactive” each time. For the same compound, the activity, negative = inhibition in test [5] was 3.88%.
On to `CN(C)C(=O)c1ccc(-c2nc(Nc3ccc(F)cc3)c3ccccc3n2)cc1`, for which the Potency in test [1] was above 11.4 µM; in [3] it was 3.98 µM (active); in test [6], above 46 µM; in [7], above 46 µM. Further, the activity change, negative = inhibition in test [2] was -18.3%; in [4], 1.18%. Moreover, the activity, negative = inhibition in test [5] is -8.08%. In addition, the Potency entry in test [8] was “inactive”. For the same compound, the activation in test [10] was 14.9%.
Regarding `CN(CC(=O)O)Cc1c[nH]c2ccccc12`, the values for the Potency in test [1], in [6] and in [7] were above 11.4 µM, above 46 µM and above 9.22 µM, respectively. In addition, the figures for the activity change, negative = inhibition in [2] and in [4] were -2.9% and -8.48%, respectively. Besides, the Potency entry in test [3] and in test [12] was “inactive” in each case. Besides, in test [5], the activity, negative = inhibition was -5.98%.
Turning to `CN(C)c1ccc(N=Nc2cccc3ccoc23)cc1`, the Potency was above 11.4 µM in [1], 0.251 µM (active) in test [3], above 46 µM in test [6] and above 9.22 µM in test [7]. The activity change, negative = inhibition in test [2] was 1.15%; in test [4], -18.9%. Further, in [5], the activity, negative = inhibition is 4.35%. Moreover, the Potency result in test [12] and in test [11] was “inactive” throughout.
Regarding `O=C1c2ccccc2C(=O)c2c1ccc(C(=O)O)c2-c1ccc2ccccc2c1`, the Potency is above 11.4 µM in test [1]; 1.26 µM (active) in test [3]; above 46 µM in test [6]; above 9.22 µM in test [7]; 1.58 µM (active) in test [13]; 2.51 µM (active) in test [14]. The activity change, negative = inhibition is 1.13% in test [2] and 16.7% in test [4]. Moreover, the activity, negative = inhibition in [5] is -16.8%. Besides, in [12], the Potency result was “inactive”.
With `O=S(=O)(O)c1cc(N=Nc2cccc3ccccc23)c(O)c2ncccc12`, the Potency in test [1] was above 11.4 µM; in test [3], 0.631 µM (active); in test [6], above 46 µM; in test [7], above 9.22 µM. Besides, the activity change, negative = inhibition in test [2] was -3.71%; in test [4], 8.38%. Further, in [5], the activity, negative = inhibition is 0.477%. Further, the Potency result in test [12] is “inactive”.

Source of the values: PubChem BioAssay (NCATS).
